IMPase cell inh: IMPase inhibition in cells | P97697 | CHO-M1 cells, IP1 accumulation, HTRF TR-FRET ratio | inhibition (IP1 accumulation), % at 46.1 µM | 120,000 tested, under 10 active | AID 901; active = well fitted curve in the direction sought with a large enough effect in the signal ratio, not every such curve was filed as active; inconclusive = small, poorly fitted or top-dose-only effect, or a change in a side signal; inactive = no such curve, though single readings can be large or run the other way; the % refers to the signal ratio;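 also: cells stimulated with carbachol in lithium chloride buffer; higher means more IMPase inhibition seen as more IP1 and lower FRET ratio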
Target sequence (P97697 whole entry, looked up): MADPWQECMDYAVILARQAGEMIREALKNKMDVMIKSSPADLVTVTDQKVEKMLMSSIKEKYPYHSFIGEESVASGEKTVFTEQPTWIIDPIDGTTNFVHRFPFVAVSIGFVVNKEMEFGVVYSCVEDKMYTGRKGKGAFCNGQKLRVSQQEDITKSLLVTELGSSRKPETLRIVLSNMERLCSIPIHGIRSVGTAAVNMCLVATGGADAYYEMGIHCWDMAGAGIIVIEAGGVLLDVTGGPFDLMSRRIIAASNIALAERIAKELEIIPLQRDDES
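The IP-One HTRF competitive assay in carbachol-stimulated CHO-M1 cells quantifies cellular IP1. Compounds spanned up to 46 uM final, and activity is expressed as AC50 from concentration-response fits of the ratio and donor data.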
Imprint erasure: genomic imprint erasure induction | mouse ES Peg3-LacZ reporter, beta-gal luminescence, 40 h | Potency, µM (titrated, usually from 60.7 µM), most hits filed as activators | 110,000 compounds, 0.02% hits | AID 1948
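Gelatin-coated wells received 300 freshly trypsinized female ES cells with a Peg3LacZ-Neo reporter on the maternal allele, then incubated 40 hours at 37C. BetaGlo was added for 5 minutes at room temperature before a single luminescence read.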
p53ts 32C tox: kills p53ts cells at the permissive temperature | H1299-p53A138V at 32C, ATP luminescence viability, 24 h | Potency, µM (series often up to 46.1 µM), usual class: cytotoxic | 130,000 compounds, 0.93% hits | AID 924; also: nearly all actives have a fitted effect of over 55% in size
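Cells: H1299 p53ts (A138V), 600/well, pre-incubated 16–30 h at 37C. Cpd up to 46 uM, 24 h, 32C. Readout: ATPlite luminescence, 20 min RT. Normalization: DMSO vs tamoxifen 100 uM. AC50 by Hill equation.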
Luciferase inh: inhibitors of firefly luciferase | P08659 | purified firefly luciferase, luminescence, 8 min | Potency, µM (titrated, usually from 57.1 µM), most hits filed as inhibitors | 72,000 compounds, 2.2% hits; also: nearly all actives have a fitted effect of over 40% in size
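Inhibition of light generation by firefly luciferase from ATP and luciferin was profiled with concentration-response curves per sample, ATP held at 10 uM within the enzyme's linear range. Plates were read by luminescence after an 8-minute ambient incubation.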
IkB signaling: IkB pathway inhibition in ABC-DLBCL cells | AID 445 | ABC-DLBCL IkBa-CBG/CBR dual luciferase ratio, 4 h; response scale: scaled: untreated 0%, proteasome inhibitor 100% | 110,000 compounds, 0.04% hits | Potency, µM (highest dose often 57.1 µM); active = well fitted curve in the direction sought with a large enough effect in the signal ratio, not every such curve was filed as active; inconclusive = small, poorly fitted or top-dose-only effect, or a change in a side signal; the % refers to the signal ratio;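 also: the direction sought is a rising ratio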
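In this assay, an IκBα–CBG68 fusion accumulates when IKK-driven degradation is blocked; native CBR normalizes for cell number. OCI-Ly3 cells were treated 4 h with compound and doxycycline, then green and red light read after Chroma-Glo addition.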
p53ts 39C kill: kills p53ts cells at the nonpermissive temperature; H1299-p53A138V viability at 39C, ATP luminescence, 24 h; Potency, µM (doses to about 46.1 µM), most hits filed as cytotoxic; 130,000 compounds, 1.5% hits; AID 902; also: nearly all actives have a fitted effect of over 55% in size
Hits are given with their value; - = inactive; ? = inconclusive; . = no result given; [ ] = remark or other dose. The entries come from a sample that favours hits as a whole. Unless noted, calls follow the shape of the dose curve; as a rule, active = well fitted curve in the direction sought with a large enough effect; inconclusive = small, poorly fitted or top-dose-only effect, or another doubt; inactive = no such curve, though single readings can be large; an effect the other way counts as inactive or inconclusive.

SMILES	IMPase cell inh	Imprint erasure	p53ts 32C tox	Luciferase inh	IkB signaling	p53ts 39C kill
COC(=O)NC(c1ccccc1)C(C#N)C(=O)OC (stereo unspecified)	.	.	-[9.22 µM]	.	.	-[9.22 µM]
O=C(CSc1nc2ccccc2c2ccccc12)c1ccccc1	.	-[10.9 µM]	-[9.22 µM]	-[11.4 µM]	-[11.4 µM]	-[9.22 µM]
COc1c(Cl)cc(C(=O)Nc2cccc(-c3nc4ccccc4[nH]3)c2)cc1Cl	-	-[10.9 µM]	?	.	?	13µM
CCN(CC)CCCNC(=O)c1ccc(Cc2nc3ccccc3[nH]2)cc1	.	.	-	.	.	-
COC(CNC(=O)c1cccc2c1C(=O)N(Cc1cccnc1)C2)OC	-	.	.	.	.	.
COCn1c(-c2ccc(OC)c(OC)c2)nc2ccccc21	-	-	?	15.8µM	-	?
Cc1cccc(-c2nnn3c2nc(NCc2ccc4c(c2)OCO4)c2ccccc23)c1	.	-[10.9 µM]	-	.	?	6.3µM
CCN(CC)S(=O)(=O)c1cc(C(=O)NC2CCCCC2)ccc1C	-	-	?	13µM	-	?
Cc1cccc(C)c1NC(=O)c1cc2sccc2n1Cc1ccc(F)cc1	.	-[10.9 µM]	-	.	-	13µM
CO[C@@H]1/C=C\O[C@]2(C)Oc3c(C)c(O)c4c(O)c(cc(O)c4c3C2=O)NC(=O)/C(C)=C\C=C/[C@H](C)[C@@H](O)[C@H](C)[C@H](O)[C@H](C)[C@H](OC(C)=O)[C@@H]1C	.	.	-[9.22 µM]	-[11.4 µM]	-[11.4 µM]	-[9.22 µM]
Nc1ccc(CCc2nc3ccccc3o2)cc1	-	-	?	25µM	-	?
Cc1ccc(O)c(NC(=O)CCS(=O)(=O)c2nc(-c3cccs3)cc(C(F)(F)F)n2)c1	.	-[10.9 µM]	?	.	?	?
CSC(=NC1CCCCC1)NS(=O)(=O)c1ccccc1	-	-	-	-	-	-
Cc1ccccc1Nc1c(-c2ccc(N3CCOCC3)cc2)nc2ccccn12	.	-[10.9 µM]	1µM	.	?	1µM
O=C(NCc1ccccc1)c1nc(S(=O)(=O)Cc2ccccc2)ncc1Cl	.	-[10.9 µM]	?	.	?	7.9µM
N#Cc1nc(Cc2cccc3ccccc23)oc1NCCN1CCCCC1	-	-	-	7.94µM	?	?
COc1ccc(-n2nc3cc(C)c(NC(=O)c4cccnc4)cc3n2)cc1	-	-	-	2.5µM	-	-
O=C(O)c1cccc(NC(=O)c2cccc(S(=O)(=O)N3CCCCC3)c2)c1	-	-	-	-	-	-
CSc1nc(N)c2ncn([C@@H]3O[C@@H](COP(=O)(O)OP(=O)(O)O)[C@@H](O)[C@H]3O)c2n1	-	.	-	-	-	-
O=S(=O)(Nc1cccc(-c2ccc(N3CCCC3)nn2)c1)c1cc(F)ccc1F	.	-[10.9 µM]	-	.	-	-
CCOCC(=O)Nc1nc2ccc(C)cc2s1	-	-	?	25.1µM	?	?
Cc1ccc2c(c1)C(=O)C1(O)CCN(c3ccccc3)C1=N2 (stereo unspecified)	.	-	.	.	.	.
COCCNC(=O)c1cccc(Nc2nc3ccccc3n3nnnc23)c1	.	-[10.9 µM]	-	.	-	-
COc1cccc(-c2cc(C(=O)Nn3cnnc3)c3ccccc3n2)c1	-	-	4µM	3.2µM	-	5µM
COc1ccc(C2/C=C\[C@H](O[Si](C)(C)C(C)(C)C)[C@H](C(C)C)CC(=O)N2Cc2ccccc2)cc1 (stereo partly specified)	.	-	.	.	.	.
SMILES	IMPase cell inh	Imprint erasure	p53ts 32C tox	Luciferase inh	IkB signaling	p53ts 39C kill
NCC(=O)N[C@@H](CCCN=C(N)N)C(=O)NCC(=O)N[C@@H](CC(=O)O)C(=O)N[C@@H](CC(N)=O)C(=O)N1CC[C@@H](C(=O)O)C1	.	-	.	.	.	.
Cn1c(/C=N/c2nc3ccccc3[nH]2)nc2ccccc21	-	-	-	-	?	?
CC(C)Oc1cccc(-c2cc(C(=O)N3CCN(S(C)(=O)=O)CC3)c3ccccc3n2)c1	-	-	?	5µM	-	?
COc1ccc2sc(NC(=O)c3ccco3)nc2c1	-	-	10µM	7.94µM	?	10µM
Cc1ccccc1Nc1c(-c2ccc(N3CCOCC3)cc2)nc2ccc(Br)cn12	-	-[10.9 µM]	?	.	-	?
CCOc1ccc(NC(=O)c2cccc3c2C(=O)N(Cc2cccnc2)C3)cc1	-	-	?	4µM	-	?
COc1ccc(-n2ccnc(NCc3ccc(C)cc3)c2=O)cc1OC	.	-[10.9 µM]	-	.	-	-
COc1ccccc1CC(=O)N1CCN(c2ccccn2)CC1	-	.	.	.	.	.
CSc1ccc(CNC(=O)Cn2nc(N3CCN(c4ccccc4)CC3)ccc2=O)cc1	.	-[10.9 µM]	-	.	?	-
O=[N+]([O-])c1cc(N(CCO)CCO)ccc1NCCO	.	-	-[1.84 µM]	.	-	-
C[C@]12CCC(=O)C=C1CC[C@@H]1[C@@H]2[C@@H](O)C[C@@]2(C)[C@H]1CC[C@]2(O)C(=O)COC(=O)CCC(=O)O	.	-	.	-	.	.
Nc1ccn([C@H]2CC[C@H](CO)O2)c(=O)n1	.	.	.	-	-	.
O=C(Oc1ccc(N2C(=O)CCC2=O)cc1)c1ccccc1	-	.	-	.	.	-
COc1ccc(C(=O)CN2C(=O)c3ccccc3C2=O)c(OC)c1C	-	-	-	-	-	-
O=C(Nc1cccc(Cl)c1)c1cc(-c2ccc3c(c2)OCO3)on1	.	-[10.9 µM]	-	.	?	-
CSc1ccc(CNc2ccccn2)cc1	-	-	?	16µM	-	-
CO[C@@H]1COC(=O)C/C=C\[C@H](C)COC(=O)[C@H](Cc2ccccc2)NC(=O)C/C=C\[C@H]1C	.	.	-[9.22 µM]	-[11.4 µM]	.	-[9.22 µM]
Cc1ccc(-c2cn3nc(C)c(C)nc3n2)cc1	-	-	?	2.51µM	?	?
Cc1cc(C(=O)Nc2ccc3c(c2)OCCO3)co1	-	.	10µM	.	.	16µM
CCOC(=O)c1ccc(NC(=O)N2CCc3ccccc32)cc1	-	-	?	3.98µM	-	?
COc1ccc(OC)c(S(=O)(=O)n2ccnc2)c1	.	-	-	-	-	-
Cc1ccc(N2C(=O)C3C(C2=O)C2C=CC3C23CC3)cc1 (stereo unspecified)	-	-	?	12.6µM	-	?
CS(=O)(=O)c1ncc(Cl)c(C(=O)N(Cc2ccc(Cl)cc2)Cc2ccco2)n1	.	-[10.9 µM]	28µM	.	?	3.2µM
CCn1cnc2cc(NCc3nc4ccccc4n3C)ccc21	-	-	16µM	13µM	-	?
C[C@H]1C2=C3C(CC[C@H]4C(OCc5ccc(F)cc5C(F)(F)F)OC[C@](C)([C@@H]34)N(C(=O)OC(C)(C)C)C2)C2COC(=O)OCC21 (stereo partly specified)	.	-	-	.	.	-
SMILES	IMPase cell inh	Imprint erasure	p53ts 32C tox	Luciferase inh	IkB signaling	p53ts 39C kill
CCc1ccc(NC(=O)CSc2nc3n[nH]c(C)c3c(=N)n2-c2ccccc2C)cc1	.	-[10.9 µM]	-	.	-	10µM
CN1CCc2c(cc(O)c(O)c2Cl)[C@H](c2cccc(Cl)c2)C1	-	.	-	-	-	-
Nc1ccc(C#Cc2ccccc2)cc1	-	.	.	.	.	.
O=C(Cn1c(=O)n(Cc2ccccc2)c(=O)c2sc3ccccc3c21)Nc1ccc(F)cc1	.	-[10.9 µM]	?	.	?	10µM
Cc1cc(N2CCN(C)CC2)nc2ccc(NC(=O)Nc3ccccc3Br)cc12	.	-[10.9 µM]	16µM	.	-	13µM
O=C(Nc1nc2c(s1)CCCC2)C1COc2ccccc2O1 (stereo unspecified)	-	-	?	10µM	?	?
